Test results published in the supplement of paper PMC3334620.
Over roughly 33,000 sequences, “E-score (-0.5 to 0.5)” has its median near -0.054; the highest 2% begin near 0.39. The entries come from a sample that favours the highest values as a whole.

Each sequence was assayed against Ylr278c (UniProt Q05854) (assay: PBM E-score (8-mer binding enrichment) (E-score (-0.5 to 0.5)); higher = stronger / more preferred TF binding). Settings: protein concentration: 200 nM; construct: GST-DNA-binding domain.
Chain of UniProt Q05854 (Q05854 whole entry, the tested form may be a part): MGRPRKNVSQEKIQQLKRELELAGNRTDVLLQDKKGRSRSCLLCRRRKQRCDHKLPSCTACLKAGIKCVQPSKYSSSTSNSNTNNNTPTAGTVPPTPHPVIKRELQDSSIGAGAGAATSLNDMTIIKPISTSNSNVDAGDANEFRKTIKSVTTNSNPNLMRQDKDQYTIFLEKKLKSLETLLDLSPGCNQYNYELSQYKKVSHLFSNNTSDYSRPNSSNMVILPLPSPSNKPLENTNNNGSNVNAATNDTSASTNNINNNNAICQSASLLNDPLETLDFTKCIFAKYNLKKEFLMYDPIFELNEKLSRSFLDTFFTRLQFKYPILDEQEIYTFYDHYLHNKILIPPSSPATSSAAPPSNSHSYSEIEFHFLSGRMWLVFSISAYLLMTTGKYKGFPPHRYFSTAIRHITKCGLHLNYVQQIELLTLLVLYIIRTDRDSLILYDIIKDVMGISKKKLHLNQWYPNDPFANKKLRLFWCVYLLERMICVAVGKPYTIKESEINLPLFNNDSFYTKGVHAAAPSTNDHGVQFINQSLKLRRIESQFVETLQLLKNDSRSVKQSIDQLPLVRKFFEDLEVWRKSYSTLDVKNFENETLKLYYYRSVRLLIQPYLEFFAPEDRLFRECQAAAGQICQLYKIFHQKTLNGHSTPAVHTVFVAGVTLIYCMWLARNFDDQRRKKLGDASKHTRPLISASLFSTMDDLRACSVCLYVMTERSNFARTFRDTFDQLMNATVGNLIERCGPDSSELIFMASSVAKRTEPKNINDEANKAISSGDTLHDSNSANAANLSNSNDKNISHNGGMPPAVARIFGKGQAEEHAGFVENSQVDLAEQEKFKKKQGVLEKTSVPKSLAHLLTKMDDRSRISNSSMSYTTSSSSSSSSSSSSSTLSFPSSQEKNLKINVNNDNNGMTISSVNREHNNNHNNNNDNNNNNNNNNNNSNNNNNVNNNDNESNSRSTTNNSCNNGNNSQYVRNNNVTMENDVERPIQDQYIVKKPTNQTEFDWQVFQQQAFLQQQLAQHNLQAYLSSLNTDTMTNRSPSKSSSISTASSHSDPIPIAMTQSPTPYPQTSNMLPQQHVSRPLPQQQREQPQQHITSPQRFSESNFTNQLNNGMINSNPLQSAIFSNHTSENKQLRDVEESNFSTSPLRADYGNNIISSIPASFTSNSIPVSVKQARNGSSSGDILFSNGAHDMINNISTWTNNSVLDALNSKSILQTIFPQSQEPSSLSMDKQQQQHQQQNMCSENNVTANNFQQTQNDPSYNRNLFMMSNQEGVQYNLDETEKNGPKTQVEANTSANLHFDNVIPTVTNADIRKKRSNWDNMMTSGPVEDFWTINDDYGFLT
Procedure: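 Universal 'all 10-mer' protein binding microarrays (Agilent AMADID 015681) probed with GST-tagged S. cerevisiae TFs (full-length or DBD) made by in vitro transcription/translation (PURExpress), about 100-200 nM. Bound TF was detected with fluorescent anti-GST. Each ungapped 8-mer (which stands for itself and its reverse complement) is scored by the PBM enrichment score (E-score), a modified Wilcoxon-Mann-Whitney statistic from -0.5 to +0.5, computed with the Universal PBM Analysis Suite. Scale: above 0.35 generally sequence-specific binding.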

Going from GATAGTGA to ATTTTAAA, the “PBM E-score” value rises from -0.0321 to 0.0686.

Compared with CCAACTGG, AGTTGCGC is higher in “PBM E-score” value: -0.22 for the first, 0.233 for the second.

Going from ACTTCACT to AAATCAGT, the “PBM E-score” value rises from -0.0406 to 0.0231.

Compared with AGTCTCCA, ATTCTCCA is higher in “PBM E-score” value: -0.312 for the first, -0.052 for the second.

Going from AGTCTCCG to ATTCTCCG, the “PBM E-score” value rises from 0.434 to 0.474.

Going from ATTCTCCC to AGTCTCCC, the “PBM E-score” value rises from 0.0768 to 0.102.

Compared with CCGTCTCA, CTCTGCTA is lower in “PBM E-score” value: 0.0735 for the first, -0.128 for the second.

Compared with CTAGCAGA, CTCAAAGA is lower in “PBM E-score” value: -0.195 for the first, -0.2 for the second.

Going from TAGTCATA to AATATCCC, the “PBM E-score” value rises from -0.145 to 0.211.

First: AATATCGC
Second: CAAATCCG
The “PBM E-score” value of the first is lower: 0.125 for the first, 0.381 for the second.

Going from AAAATCCC to AATATCGG, the “PBM E-score” value rises from 0.263 to 0.395.

First: AATATCCA
Second: AATATCCG
The “PBM E-score” value of the first is lower: 0.0239 for the first, 0.423 for the second.

Compared with ATTATCCA, AAAATCCG is higher in “PBM E-score” value: -0.155 for the first, 0.451 for the second.

Going from ATTATCCG to ATTATCCC, the “PBM E-score” value falls from 0.393 to 0.0767.

First: AATATCGA
Second: ACGCATGC
The “PBM E-score” value of the first is higher: -0.0141 for the first, -0.0181 for the second.

Compared with GCTCGTTA, ATCAGCGG is higher in “PBM E-score” value: -0.188 for the first, 0.29 for the second.

First: CGACCACG
Second: ATACAGCA
The “PBM E-score” value of the first is higher: 0.0345 for the first, -0.0117 for the second.

Going from AAATCAAC to AACTGACC, the “PBM E-score” value rises from -0.111 to 0.152.

Compared with CCGCGCGC, CGGCGCCA is lower in “PBM E-score” value: 0.28 for the first, 0.214 for the second.

Compared with CCGCGCCA, CCGCGCCC is higher in “PBM E-score” value: 0.182 for the first, 0.191 for the second.

Compared with CCGCGCGG, AGGCGCCG is lower in “PBM E-score” value: 0.433 for the first, 0.206 for the second.

Compared with CGGCGCCG, CCGCGCGA is lower in “PBM E-score” value: 0.461 for the first, 0.216 for the second.

Going from CCGCGCCG to CGACACTA, the “PBM E-score” value falls from 0.4 to 0.102.

Going from CGGTTGCC to GGCCTTAA, the “PBM E-score” value falls from 0.109 to -0.0388.

Going from TATGTTCA to TACATTCA, the “PBM E-score” value falls from -0.0845 to -0.223.

Compared with ACGGACAT, TAGGACAA is lower in “PBM E-score” value: 0.392 for the first, -0.233 for the second.

Compared with ACGGACAG, ACGGACAA is higher in “PBM E-score” value: 0.043 for the first, 0.355 for the second.

Compared with GCGGACAA, CCGGACAC is lower in “PBM E-score” value: 0.398 for the first, 0.371 for the second.

First: GCGGACAC
Second: ACGGACAC
The “PBM E-score” value of the first is higher: 0.216 for the first, 0.194 for the second.

First: TCGGACCA
Second: TCGGACAA
The “PBM E-score” value of the first is lower: 0.379 for the first, 0.434 for the second.

Going from CCGGACAA to CCGGACAG, the “PBM E-score” value falls from 0.444 to 0.357.

First: AAAATCGA
Second: GCTCTCCC
The “PBM E-score” value of the first is lower: -0.177 for the first, -0.0961 for the second.

Going from CCCACCAG to AGCCTACA, the “PBM E-score” value rises from -0.212 to -0.0936.

Going from CGGCCGAG to ACTCCCAC, the “PBM E-score” value falls from 0.279 to -0.035.

Going from TCTACCCA to TCTGCACA, the “PBM E-score” value rises from -0.14 to 0.0219.

Going from ACAGACCA to GATTCGAA, the “PBM E-score” value rises from -0.0751 to 0.102.

Going from AGCTTAAG to ATGAGCCC, the “PBM E-score” value rises from -0.229 to -0.138.

Going from CCTGATAC to CGAGAAAA, the “PBM E-score” value rises from -0.0837 to -0.0264.

First: AGACTAAT
Second: CCGGATAC
The “PBM E-score” value of the first is lower: -0.0793 for the first, 0.384 for the second.

Compared with CCGGATAA, GCGGATAA is lower in “PBM E-score” value: 0.417 for the first, 0.314 for the second.

First: TCGGATAA
Second: CCGGATAG
The “PBM E-score” value of the first is higher: 0.403 for the first, 0.347 for the second.

First: ACGGATAA
Second: ATCAAGGG
The “PBM E-score” value of the first is higher: 0.293 for the first, -0.1 for the second.

Compared with CCAAAGCA, CGTCCAGC is lower in “PBM E-score” value: -0.107 for the first, -0.233 for the second.

Compared with CGTCCGTA, AGTCCGCA is higher in “PBM E-score” value: 0.189 for the first, 0.372 for the second.

Going from GGTCCGGA to GGTCCGCA, the “PBM E-score” value falls from 0.446 to 0.278.

First: AGTCCGTA
Second: AGTCCGGA
The “PBM E-score” value of the first is lower: 0.328 for the first, 0.476 for the second.

First: CGTCCGCA
Second: CGTCCGTC
The “PBM E-score” value of the first is higher: 0.246 for the first, 0.208 for the second.

First: CGTCCGGC
Second: CGTCCGGA
The “PBM E-score” value of the first is lower: 0.407 for the first, 0.43 for the second.

Going from GGTCCGTA to CATTTTCG, the “PBM E-score” value falls from 0.304 to 0.173.

Compared with TAAGTGAA, ATGAGGAG is lower in “PBM E-score” value: -0.072 for the first, -0.132 for the second.

First: CGGACGCC
Second: CTAGTTCC
The “PBM E-score” value of the first is higher: 0.366 for the first, 0.0969 for the second.

Compared with CGCAATTC, CATGAAGG is lower in “PBM E-score” value: 0.201 for the first, -0.145 for the second.

Compared with TATCCACA, ACAACTCC is higher in “PBM E-score” value: -0.144 for the first, 0.295 for the second.

First: CCTTTCGC
Second: AGTGCGGA
The “PBM E-score” value of the first is lower: 0.0666 for the first, 0.394 for the second.

First: AATGCGGT
Second: CATGCGGA
The “PBM E-score” value of the first is lower: 0.116 for the first, 0.317 for the second.

First: CGTGCGGA
Second: AGTGCGGG
The “PBM E-score” value of the first is higher: 0.279 for the first, 0.258 for the second.

Compared with AATGCGGA, CGCCGGCC is lower in “PBM E-score” value: 0.396 for the first, 0.367 for the second.

Compared with GGCCGGCC, CGCCGGCG is higher in “PBM E-score” value: 0.372 for the first, 0.463 for the second.

Compared with GGCCGGCA, CGCCGCCG is lower in “PBM E-score” value: 0.394 for the first, 0.362 for the second.

First: AGCCGGCC
Second: CGCCGGCA
The “PBM E-score” value of the first is lower: 0.324 for the first, 0.39 for the second.

Going from AGCCGGCA to AGCCGGCG, the “PBM E-score” value rises from 0.33 to 0.372.

Going from AAGCTATG to AATTTGAG, the “PBM E-score” value rises from -0.249 to -0.15.

Going from CCCATCTC to GGATGGGA, the “PBM E-score” value falls from 0.0175 to 0.0151.

Going from GTTGTGTA to AACAAGCA, the “PBM E-score” value rises from -0.159 to 0.0514.

First: CGTGGGCA
Second: GCAGGAGC
The “PBM E-score” value of the first is higher: -0.16 for the first, -0.194 for the second.

Compared with GCCGGAGA, GCCGGAGC is lower in “PBM E-score” value: 0.459 for the first, 0.452 for the second.

Going from TCCAGAGA to GCCGGTGA, the “PBM E-score” value rises from -0.212 to 0.298.

Compared with CCCGGAGC, TCAGGAGA is lower in “PBM E-score” value: 0.452 for the first, -0.0923 for the second.

First: GCCAGAGA
Second: TCCGGAGA
The “PBM E-score” value of the first is lower: -0.194 for the first, 0.483 for the second.

Going from CCGGGAGC to CCCGGACC, the “PBM E-score” value rises from 0.228 to 0.376.

Going from GCCAGAGC to GTCTACTA, the “PBM E-score” value rises from -0.222 to -0.0894.

First: CCGTCCCG
Second: CCCAACCG
The “PBM E-score” value of the first is higher: 0.348 for the first, -0.0967 for the second.

Going from AAGCTGCC to ATCCAAGG, the “PBM E-score” value rises from -0.234 to 0.0179.

Compared with AGGCTGCA, CCCCTCAG is higher in “PBM E-score” value: -0.242 for the first, -0.124 for the second.

First: TCAAAGCA
Second: AGTTCACC
The “PBM E-score” value of the first is lower: -0.174 for the first, 0.126 for the second.

Going from GCAACCAC to CCCGGAGG, the “PBM E-score” value rises from 0.00041 to 0.439.

First: CCCGGAGA
Second: CCGGGAGG
The “PBM E-score” value of the first is higher: 0.476 for the first, 0.261 for the second.

Compared with ACCGGATG, CCCCGAGG is lower in “PBM E-score” value: 0.279 for the first, 0.245 for the second.

First: ACCGGAGG
Second: CCGGGAGA
The “PBM E-score” value of the first is higher: 0.441 for the first, 0.362 for the second.

Compared with CCCAGAGA, ACTGGAGC is higher in “PBM E-score” value: -0.233 for the first, -0.117 for the second.

First: ACCGGAGC
Second: ACCGGATC
The “PBM E-score” value of the first is higher: 0.448 for the first, 0.354 for the second.

Compared with ACCGGGGG, GCGTATAC is lower in “PBM E-score” value: 0.293 for the first, -0.00732 for the second.

Compared with CGTAGAAC, AATGAACA is lower in “PBM E-score” value: -0.0134 for the first, -0.117 for the second.

Going from ACATTGGG to TATATCCA, the “PBM E-score” value falls from -0.122 to -0.171.

Going from ACAGGAGA to ACAGGAGT, the “PBM E-score” value falls from -0.0277 to -0.0336.

Compared with ACCGGAGA, ACCGGATA is lower in “PBM E-score” value: 0.475 for the first, 0.265 for the second.

Going from ACCAGAGT to ACCGGAGT, the “PBM E-score” value rises from -0.219 to 0.481.
